The values that follow come from paper PMC5540273 (PLoS ONE, 2017).

Common to all, as to settings: concentration: 1 μM, replicates: in singlicate; n = 1
In assay [1] the test system is EPHA7.
The subject of assay [2] is EPHA8.
Assay [3] relates to EPHB1.
Assay [4] concerns EPHB2.
Assay [5] concerns EPHB3.
The test system of assay [6] is EPHB4.
Assay [7] has as its system EPHB6.
Assay [8] deals with ERBB2.
For assay [9], the system named is ERBB3.
For assay [10], the system named is ERBB4.
In assay [11] the test system is T1, ERK1.
T1 construct: gene MAPK3

The subject of assay [12] is T2, ERK2.
T2 construct: gene MAPK1

The test system of assay [13] is T3, ERK3.
T3 construct: gene MAPK6

Assay [14] has as its system T4, ERK4.
T4 construct: gene MAPK4

Assay [15] deals with T5, ERK5.
T5 construct: gene MAPK7

In assay [16] the test system is T6, ERK8.
T6 construct: gene MAPK15

Assay [17] relates to ERN1.
The subject of assay [18] is T7, FAK.
T7 construct: gene PTK2

In assay [19] the test system is FER.
Assay [20] deals with FES.
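Also: KINOMEscan kinase panel screen.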

In the case of `CN(c1ccc(F)c(NC(=O)c2cccc(OC(C)(C)C#N)c2Cl)c1)c1ccc2nc(NC(=O)C3CC3)sc2n1`, the “%Inh” value in assay [1] was determined as 0%; in [2] it was 41%; in [3] it was 10%; in [4], 2%; in assay [5], 0%; in [6] it was 14%. Moreover, the “%Inh” value in assay [7] turned out to be 88%; in assay [8], 66%; in assay [9] it was 9%; in assay [10] it was 67%; in assay [11], 1%; in assay [12] it was 1%. Moreover, the “%Inh” value was found to be 0% in assay [13]; 0% in assay [14]; 4% in assay [15]; 0% in assay [16]; 0% in assay [17]; 1% in assay [18]. The “%Inh” value in assay [19] and in assay [20] was 0% throughout.
As for `CN(c1ccc(NC(=O)N2CCN(CCCN3CCOCC3)CC2)cc1)c1ccnc(Nc2ccc(CS(C)(=O)=O)cc2)n1.Cl` [GW830899], the “%Inh” value in [1] turned out to be 0%; in assay [2], 0%; in assay [3], 0%; in [4], 4%; in [5], 0%; in [6] it was 22%. Besides, the “%Inh” value is given as 81% in assay [7]; 2% in assay [8]; 17% in [9]; 0% in [10]; 0% in [11]; 0% in [12]. Further, the “%Inh” value turned out to be 0% in assay [13]; 8% in [14]; 0% in assay [15]; 0% in assay [16]; 0% in assay [17]; 34% in [18]. Further, the results for the “%Inh” value in [19] and in assay [20] were 10% and 0%, respectively.
`Cc1ccc(NC(=O)c2ccc(Cl)c(Cl)c2)cc1-c1ccc(C(=O)Nc2ccncc2)cc1` [GSK1398460]: the “%Inh” value is given as 9% in [1]; 35% in [2]; 17% in assay [3]; 17% in assay [4]; 25% in [5]; 19% in assay [6]. Besides, the “%Inh” value came out at 16% in assay [7]; 2% in assay [8]; 0% in [9]; 4% in assay [10]; 5% in assay [11]; 2% in assay [12]. Further, the “%Inh” value in assay [13] is 0%; in assay [14], 13%; in assay [15] it was 0%; in assay [16], 0%; in [17], 0%; in [18], 0%. In addition, the “%Inh” value is recorded as 34% in assay [19] and 0% in [20].
Take `COc1ccc(NC(=O)c2ccoc2)cc1-c1ccc(C(=O)NCC2CC2)cc1` [GW810437]: the “%Inh” value is 0% in assay [1]; 1% in assay [2]; 4% in assay [3]; 0% in assay [4]; 0% in [5]; 0% in assay [6]. Besides, the “%Inh” value is given as 24% in [7]; 15% in [8]; 12% in [9]; 7% in [10]; 0% in assay [11]; 7% in assay [12]. The “%Inh” value in assay [13] is listed as 0%; in assay [14] it was 6%; in assay [15], 7%; in assay [16] it was 0%; in assay [17], 33%; in [18], 0%. Moreover, the “%Inh” value in assay [19] came out at 0%; in assay [20] it was 7%.
As for `O=C(Nc1n[nH]c2nc(-c3ccccc3O)ccc12)C1CC1` [SB-711880], the “%Inh” value in [1] worked out at 58%; in assay [2], 37%; in [3], 0%; in assay [4], 0%; in [5] it was 0%; in assay [6], 0%. Also, the “%Inh” value in assay [7] is given as 53%; in [8], 0%; in assay [9], 0%; in [10] it was 0%; in assay [11] it was 0%; in assay [12], 0%. Moreover, the “%Inh” value is reported as 0% in assay [13]; 0% in assay [14]; 0% in assay [15]; 82% in assay [16]; 0% in assay [17]; 0% in [18]. The “%Inh” value in [19] and in assay [20] was 0% in each case.
Take `Nc1ncc(-c2cn[nH]c2)c2scc(-c3ccc4c(c3)CCN4C(=O)Cc3ccccc3)c12` [GSK2593067]: the “%Inh” value in [1] was 0%; in [2], 14%; in assay [3], 5%; in assay [4] it was 0%; in [5], 0%; in [6], 0%. Also, the “%Inh” value in assay [7] turned out to be 97.6%; in [8] it was 0%; in assay [9] it was 0%; in assay [10], 0%; in assay [11] it was 3%; in [12], 3%. The “%Inh” value in [13] worked out at 0%; in [14] it was 0%; in assay [15], 0%; in assay [16], 10%; in [17], 0%; in assay [18], 0%. For the same compound, the “%Inh” value was 29% in assay [19] and 0% in [20].
Regarding `Fc1cc(Cl)ccc1Nc1ccnc2cc(-c3ccc(CN4CCSCC4)o3)ccc12` [GW560106], the “%Inh” value in assay [1] is given as 0%; in [2], 72%; in [3] it was 43%; in assay [4], 19%; in assay [5], 0%; in assay [6] it was 50%. Further, the “%Inh” value in assay [7] was 91.2%; in assay [8], 44%; in assay [9], 77%; in assay [10], 39%; in [11] it was 17%; in assay [12], 0%. For the same compound, the “%Inh” value in assay [13] was 0%; in [14], 0%; in assay [15], 0%; in assay [16], 0%; in [17], 6%; in assay [18], 0%. The “%Inh” value amounted to 37% in [19] and 0% in [20].
Consider `NCCC(NC(=O)c1cc(Br)c(-c2ccnc3[nH]ccc23)s1)c1ccccc1.O=C(O)C(F)(F)F.O=C(O)C(F)(F)F` (stereo not drawn) [GSK1307810], for which the “%Inh” value in [1] is reported as 3%; in [2] it was 11%; in assay [3] it was 4%; in assay [4] it was 0%; in assay [5], 0%; in assay [6], 0%. Further, the “%Inh” value amounted to 27% in assay [7]; 39% in assay [8]; 19% in assay [9]; 21% in assay [10]; 4% in [11]; 0% in [12]. In addition, the “%Inh” value turned out to be 7% in [13]; 0% in assay [14]; 0% in assay [15]; 33% in assay [16]; 22% in assay [17]; 9% in assay [18]. Also, the “%Inh” value in [19] was found to be 3%; in assay [20], 0%.
As to `Cl.Cl.NC(CNC(=O)c1cc(Br)c(-c2ccnc3[nH]ccc23)s1)c1ccccc1` (stereo not drawn) [GSK1322949], the “%Inh” value in assay [1] is given as 10%; in assay [2], 24%; in assay [3], 27%; in assay [4], 15%; in assay [5] it was 0%; in assay [6], 3%. The “%Inh” value came out at 75% in assay [7]; 24% in [8]; 18% in [9]; 0% in assay [10]; 4% in assay [11]; 0% in assay [12]. Moreover, the “%Inh” value in assay [13] was 4%; in assay [14], 27%; in assay [15] it was 0%; in assay [16] it was 24%; in [17] it was 13%; in assay [18] it was 83%. The results for the “%Inh” value in assay [19] and in [20] were 10% and 0%, respectively.
